{"source": "PubChem BioAssay AID588773", "about": "(The Scripps Research Institute Molecular Screening Center, 2011)", "note": "The source made the active and inactive calls.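 The calls were made as follows: active = inhibition of plasma PAF acetylhydrolase at a set limit or more at 0.1 µM, with tenfold selectivity over all off-targets; inactive = inhibition below the limit or weaker selectivity.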"}
{"test": "competitive ABPP of pPAFAH versus proteome off-targets – biochemical, gel-based, FP-Rh fluorescence, mouse, HTS hit compounds, selectivity assay for pPAFAH inhibitor project, late-stage follow-up (AID 588773)", "settings": "MW 30 kDa protein, at 10 µM, active compounds read high"}
{"compound": "O=C(CCCSc1ccc(Cl)cc1)Nc1cc(S(=O)(=O)N2CCOCC2)ccc1O", "inhibition": "19% (inactive)"}
{"compound": "O=C(Oc1ccc(Oc2ccccc2)cc1)N1CCC(O)CC1", "inhibition": "5% (inactive)"}
{"compound": "O=C(Oc1ccc(-c2ccccc2)cc1)N1CCCCC1", "inhibition": "69% (inactive)"}
{"compound": "CCCCOC(=O)c1ccc(OC(=O)N2CCOCC2)cc1", "inhibition": "14% (inactive)"}
{"compound": "O=C(Oc1nsnc1N1CCOCC1)N1CCOCC1", "inhibition": "35% (inactive)"}
{"compound": "O=C(Oc1ccc(-c2ccccc2)cc1)N1CCOCC1", "inhibition": "44% (inactive)"}
{"compound": "O=C(/C=C/c1cccs1)c1cc(Br)ccc1OC(=O)N1CCOCC1", "inhibition": "19% (inactive)"}
